In all, about 16,000 sequences were measured (“rpm ratio (pull-down/input)”: median about 0.5, highest 2% from about 5.5 on). This is one part of a sample in which the highest values are shown more often than they occur.
Biological target: T1, MBP-FoxP3dN (Mus musculus, UniProt Q99JB6 188-423)
T1 sequence: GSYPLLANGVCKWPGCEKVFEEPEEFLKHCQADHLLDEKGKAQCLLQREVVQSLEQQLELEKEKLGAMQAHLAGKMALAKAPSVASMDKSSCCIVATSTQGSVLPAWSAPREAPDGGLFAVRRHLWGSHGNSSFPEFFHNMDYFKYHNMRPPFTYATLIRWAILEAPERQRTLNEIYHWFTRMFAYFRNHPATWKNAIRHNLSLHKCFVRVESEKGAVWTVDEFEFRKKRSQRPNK
Assay: PD-seq (MBP pull-down with sequencing); 20 mM Tris-HCl pH 7.5, 100 mM NaCl, 1.5 mM MgCl2, 0.4 uM protein, 0.1 uM dsDNA library, 30 min, room temperature, amylose pull-down; high values mean tight binding
Settings: protein: recombinant; tags: His6-MBP; chain copies: 2; dsDNA, one strand shown
Method in brief: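 Binding is given as reads-per-million enrichment, pull-down over input, with replicates pooled. The bait was an N-terminus-lacking mouse FoxP3 or FoxP1 fragment with a His6-MBP tag, expressed in E. coli and used at 0.4 µM with 0.1 µM Klenow-filled degenerate double-stranded DNA library for 30 min at room temperature in Tris pH 7.5 buffer with NaCl and MgCl2. Amylose resin pull-down with three washes was followed by proteinase K release, PCR barcoding and Illumina sequencing.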

Row | Sequence | binding signal
1 | GATGATTGTTCTCCCAGCTGATGAATTGCGTGTGTCGAGTAAACAAATTTTCCTAATCTTTCTGTTCAAGCGCCATCTAC | 2.22 RPM ratio (pull-down/input)
2 | GATGATTGTTCTCCCAGCTGATGAATTGTAGTAATCGAGTAAACAAATTTTCCTAATCTTTCTGTTCAAGCGCCATCTAC | 1.03 RPM ratio (pull-down/input)
3 | GATGATTGTTCTCCCAGCTGATGAATTACTATTATCGAGTAAACAAATTTTCCTAATCTTTCTGTTCAAGCGCCATCTAC | 0.758 RPM ratio (pull-down/input)
4 | GATGATTGTTCTCCCAGCTGATGAATTTTCTGTTTCGAGTAAACAAATTTTCCTAATCTTTCTGTTCAAGCGCCATCTAC | 0.343 RPM ratio (pull-down/input)
5 | GATGATTGTTCTCCCAGCTGATGAATTTCTGTTGTCGAGTAAACAAATTTTCCTAATCTTTCTGTTCAAGCGCCATCTAC | 1.28 RPM ratio (pull-down/input)
6 | GATGATTGTTCTCCCAGCTGATGAATTTGAATTTTCGAGTAAACAAATTTTCCTAATCTTTCTGTTCAAGCGCCATCTAC | 0.538 RPM ratio (pull-down/input)
7 | GATGATTGTTCTCCCAGCTGATGAATTCTGTTAGTCGAGTAAACAAATTTTCCTAATCTTTCTGTTCAAGCGCCATCTAC | 5.31 RPM ratio (pull-down/input)
8 | GATGATTGTTCTCCCAGCTGATGAATTTGTTTTGTCGAGTAAACAAATTTTCCTAATCTTTCTGTTCAAGCGCCATCTAC | 7.57 RPM ratio (pull-down/input)
9 | GATGATTGTTCTCCCAGCTGATGAATTTGTGTAATCGAGTAAACAAATTTTCCTAATCTTTCTGTTCAAGCGCCATCTAC | 4.48 RPM ratio (pull-down/input)
10 | GATGATTGTTCTCCCAGCTGATGAATTGTGAGGCTCGAGTAAACAAATTTTCCTAATCTTTCTGTTCAAGCGCCATCTAC | 0.816 RPM ratio (pull-down/input)
11 | GATGATTGTTCTCCCAGCTGATGAATTTCTGCAATCGAGTAAACAAATTTTCCTAATCTTTCTGTTCAAGCGCCATCTAC | 3.01 RPM ratio (pull-down/input)
12 | GATGATTGTTCTCCCAGCTGATGAATTGAATCACTCGAGTAAACAAATTTTCCTAATCTTTCTGTTCAAGCGCCATCTAC | 0.551 RPM ratio (pull-down/input)
13 | GATGATTGTTCTCCCAGCTGATGAATTTCAACGATCGAGTAAACAAATTTTCCTAATCTTTCTGTTCAAGCGCCATCTAC | 0.284 RPM ratio (pull-down/input)
14 | GATGATTGTTCTCCCAGCTGATGAATTTCGTCAATCGAGTAAACAAATTTTCCTAATCTTTCTGTTCAAGCGCCATCTAC | 0.411 RPM ratio (pull-down/input)
15 | GATGATTGTTCTCCCAGCTGATGAATTCGGTCATTCGAGTAAACAAATTTTCCTAATCTTTCTGTTCAAGCGCCATCTAC | 0.728 RPM ratio (pull-down/input)
16 | GATGATTGTTCTCCCAGCTGATGAATTTGTTTCGTCGAGTAAACAAATTTTCCTAATCTTTCTGTTCAAGCGCCATCTAC | 5.96 RPM ratio (pull-down/input)

Row | Sequence | binding signal
17 | GATGATTGTTCTCCCAGCTGATGAATTGTGCAACTCGAGTAAACAAATTTTCCTAATCTTTCTGTTCAAGCGCCATCTAC | 6.92 RPM ratio (pull-down/input)
18 | GATGATTGTTCTCCCAGCTGATGAATTTTGCCATTCGAGTAAACAAATTTTCCTAATCTTTCTGTTCAAGCGCCATCTAC | 5.66 RPM ratio (pull-down/input)
19 | GATGATTGTTCTCCCAGCTGATGAATTCGACAGGTCGAGTAAACAAATTTTCCTAATCTTTCTGTTCAAGCGCCATCTAC | 0.284 RPM ratio (pull-down/input)
20 | GATGATTGTTCTCCCAGCTGATGAATTCCATTCGTCGAGTAAACAAATTTTCCTAATCTTTCTGTTCAAGCGCCATCTAC | 0.494 RPM ratio (pull-down/input)
21 | GATGATTGTTCTCCCAGCTGATGAATTCAAACATTCGAGTAAACAAATTTTCCTAATCTTTCTGTTCAAGCGCCATCTAC | 1.12 RPM ratio (pull-down/input)
22 | GATGATTGTTCTCCCAGCTGATGAATTGCATCGGTCGAGTAAACAAATTTTCCTAATCTTTCTGTTCAAGCGCCATCTAC | 1.43 RPM ratio (pull-down/input)
23 | GATGATTGTTCTCCCAGCTGATGAATTGCCGCCATCGAGTAAACAAATTTTCCTAATCTTTCTGTTCAAGCGCCATCTAC | 2.97 RPM ratio (pull-down/input)
24 | GATGATTGTTCTCCCAGCTGATGAATTGCATCTCTCGAGTAAACAAATTTTCCTAATCTTTCTGTTCAAGCGCCATCTAC | 4.07 RPM ratio (pull-down/input)
25 | GATGATTGTTCTCCCAGCTGATGAATTGTTCTTGTCGAGTAAACAAATTTTCCTAATCTTTCTGTTCAAGCGCCATCTAC | 0.412 RPM ratio (pull-down/input)
26 | GATGATTGTTCTCCCAGCTGATGAATTGTTGTGTTCGAGTAAACAAATTTTCCTAATCTTTCTGTTCAAGCGCCATCTAC | 6.09 RPM ratio (pull-down/input)
27 | GATGATTGTTCTCCCAGCTGATGAATTCTGTTATTCGAGTAAACAAATTTTCCTAATCTTTCTGTTCAAGCGCCATCTAC | 6.72 RPM ratio (pull-down/input)
28 | GATGATTGTTCTCCCAGCTGATGAATTTTGGTCGTCGAGTAAACAAATTTTCCTAATCTTTCTGTTCAAGCGCCATCTAC | 0.496 RPM ratio (pull-down/input)
29 | GATGATTGTTCTCCCAGCTGATGAATTAGTTCTCTCGAGTAAACAAATTTTCCTAATCTTTCTGTTCAAGCGCCATCTAC | 0.491 RPM ratio (pull-down/input)
30 | GATGATTGTTCTCCCAGCTGATGAATTTGCATATTCGAGTAAACAAATTTTCCTAATCTTTCTGTTCAAGCGCCATCTAC | 2.72 RPM ratio (pull-down/input)
31 | GATGATTGTTCTCCCAGCTGATGAATTTTTTTATTCGAGTAAACAAATTTTCCTAATCTTTCTGTTCAAGCGCCATCTAC | 0.313 RPM ratio (pull-down/input)

Reference: article PMC12820563, “FoxP3 forms a head-to-head dimer in vivo and stabilizes its multimerization on adjacent microsatellites”
